Experimental data taken from article PMC5540273 (PLoS ONE, 2017).

Experiments:
Details in all cases: concentration: 1 μM, replicates: in singlicate; n = 1
PAK1 = system: PAK1
PAK2 = system: PAK2
PAK3 = system: PAK3
PAK4 = system: PAK4
PAK6 = system: PAK6
PAK7 = system: PAK7
PCTK1 = system: T1, PCTK1
T1 construct: gene CDK16

PCTK2 = system: T2, PCTK2
T2 construct: gene CDK17

PCTK3 = system: T3, PCTK3
T3 construct: gene CDK18

PDGFRA = system: PDGFRA
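Also: KINOMEscan kinase panel screen.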

Structure (SMILES) | %Inh (PAK1) | %Inh (PAK2) | %Inh (PAK3) | %Inh (PAK4) | %Inh (PAK6) | %Inh (PAK7) | %Inh (PCTK1) | %Inh (PCTK2) | %Inh (PCTK3) | %Inh (PDGFRA)
Cl.Fc1ccccc1COc1ccc(Nc2ncnc3ccc(-c4nnc(C(F)(F)F)o4)cc23)cc1Cl [GW424170] | 0% | 0% | 0% | 0% | 0% | 10% | 0% | 0% | 17% | 0%
Fc1ccc(-c2ncn(CCCNCc3ccccc3)c2-c2ccncc2)cc1 | 30% | 25% | 0% | 11% | 11% | 14% | 7% | 0% | 8% | 0%
Nc1nc(-c2ccc3c(N)n[nH]c3c2)cc(N2CCC[C@@H](C(=O)Nc3ccccc3)C2)n1.O=C(O)C(F)(F)F.O=C(O)C(F)(F)F [GSK2288359] | 2% | 0% | 27% | 0% | 0% | 6% | 14% | 8% | 0% | 15%
Cc1ccc(NC(=O)c2cccc(C#N)c2)cc1-c1ccc(C(=O)Nc2ccncc2)cc1 [GSK1398463] | 16% | 21% | 0% | 0% | 0% | 1% | 2% | 0% | 18% | 86%
